The results in this text go back to PubChem BioAssay (NCI).

Holding throughout (test): NCI-60 one-dose screen, 48 h (100 = growth as untreated, 0 = no growth, -100 = all killed)
The test system of experiment [1] is DU-145 prostate. To be noted: 10 µM unless noted.
Experiment [2] deals with K-562 leukemia. To be noted: 10 µM unless noted.
The subject of experiment [3] is MALME-3M melanoma. As to conditions: 10 µM unless noted.
Experiment [4] has as its system MDA-MB-231 breast. As to conditions: 10 µM unless noted.
Experiment [5] relates to RXF 393 renal. As to conditions: 10 µM unless noted.
The test system of experiment [6] is SF-268 CNS. To be noted: 10 µM unless noted.
The test system of experiment [7] is SF-295 CNS. As to conditions: 10 µM unless noted.
In experiment [8] the test system is SF-539 CNS. As to conditions: 10 µM unless noted.
Experiment [9] concerns UACC-257 melanoma. To be noted: 10 µM.
Experiment [10] has as its system M14 melanoma. To be noted: 10 µM unless noted.

About 83,000 compounds went through this panel and 20% of them were active in at least one assay; those are over-represented in the sample as a whole.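 Single-dose data. Exposure time 48 hours. Values below 10 considered active.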 Unmarked numbers belong to inactive results. The source made the active and inactive calls.

Take `CCc1ccc(NC(=O)N[C@@H](Cc2cc(F)cc(F)c2)C(=O)N[C@@H]2C(=O)N3CCC[C@H]3C(=O)N3CCO[C@H](C)[C@H]3C(=O)N[C@@H](CO)C(=O)N3C[C@H](C)C[C@H]3C(=O)O[C@H]2C)c(F)c1`: the growth in experiment [1] was 26.4%; in experiment [2] it was 21.5%; in experiment [3], 40.8%; in [4], 33.3%; in experiment [5] it was -5.23% (active); in experiment [6], 32.4%. The growth is 12.6% in experiment [7], 39.9% in experiment [8], 12.9% in experiment [9] and 24% in experiment [10].

For the compound `N#Cc1c(-c2ccccc2)cc(-c2c[nH]c3ccccc23)nc1-c1c[nH]c2ccccc12`, the growth in [1] is 108%; in [2], 101%; in experiment [3], 99.8%; in experiment [4], 92.6%; in [5], 95%; in experiment [6] it was 96.1%. The growth in [7] is 96.4%; in experiment [8], 98.6%; in experiment [9], 107%; in experiment [10] it was 101%.

For the compound `CNC(=O)c1cc(Oc2ccc3nc(NC(=O)c4cc(C)cc(C)c4)sc3c2)ccn1`, the growth was 93.5% in experiment [1]; 50% in experiment [2]; 87.7% in experiment [3]; 84.6% in experiment [4]; 69.2% in experiment [5]; 82.4% in experiment [6]. Moreover, the growth in experiment [7] was 65%; in experiment [8], 85.6%; in experiment [9] it was 89.1%; in experiment [10], 53.6%.

Turning to `O=C1NC(=O)c2c1c1c3ccccc3ccc1c1[nH]c3ccccc3c21`, the growth in experiment [1] is 22.9%; in experiment [2], 9.34% (active); in [3], -15.2% (active); in [4], 34%; in experiment [5] it was -21.2% (active); in [6], 5.68% (active). Also, the growth is 3.01% (active) in experiment [7], 18.4% in experiment [8], 44.1% in experiment [9] and 15.9% in [10].

On to `O=S(=O)(Nc1ccc(-c2nc(-c3cccc(O)c3)c(-c3ccnc(Br)c3)[nH]2)cc1)c1ccccc1`, for which the growth is 54.6% in [1]; 2.08% (active) in experiment [2]; 39.8% in experiment [3]; 23% in experiment [4]; -16.3% (active) in [5]; 37.1% in [6]. The growth in experiment [7] was 10.4%; in [8], 44.4%; in [9], 44.5%; in experiment [10], 26.1%.

As for `O=C(Nc1cc(Cl)cc(Cl)c1)Nc1ccc2oc(=O)ccc2c1`, the growth is 17% in experiment [1]; 15.4% in experiment [2]; 0.228% (active) in experiment [3]; 24.6% in [4]; 47.7% in experiment [5]; 24.8% in experiment [6]. The growth was 3.51% (active) in experiment [7], 22.5% in experiment [8], 23.4% in experiment [9] and 32.5% in experiment [10].

For `CCCCOc1ccc(S(=O)(=O)N2CCN(c3nccc(N4CCOCC4)n3)CC2)cc1`, the growth in experiment [1] was 20.3%; in experiment [2] it was 50.8%; in [3] it was 97.6%; in experiment [4] it was 21.5%; in experiment [5], 52.3%; in [6], 13.3%. Moreover, the growth in experiment [7] is -40.2% (active); in [8] it was 65.3%; in experiment [9], 12%; in experiment [10] it was 18.6%.

On to `O=C1c2cc(Br)ccc2-n2c1nc1cc(Br)ccc1c2=O`, for which the growth is 74.1% in experiment [1]; 73.9% in experiment [2]; 44.1% in experiment [3]; 75.5% in [4]; 97.6% in experiment [5]; 78% in [6]. For the same compound, the growth was 87% in experiment [7], 92.4% in experiment [8], 43.1% in experiment [9] and 72.2% in experiment [10].

Take `O=C(NNc1nc2cc(F)ccc2n2cncc12)c1cnccn1`: the growth in [1] was 26.6%; in experiment [2] it was 23.9%; in experiment [3], 29.5%; in experiment [4], 34.1%; in experiment [5] it was 68.6%; in experiment [6], 28.3%. Further, the growth was 0.0659% (active) in experiment [7], 30.1% in experiment [8], 36.5% in [9] and 0.271% (active) in [10].

Consider `CCc1ccc(NC(=O)N[C@@H](Cc2cccc(F)c2)C(=O)N[C@@H]2C(=O)N3CCC[C@H]3C(=O)N3CCCC[C@H]3C(=O)N[C@@H](C)C(=O)N3C[C@H](C)C[C@H]3C(=O)O[C@H]2C)c(F)c1`, for which the growth in experiment [1] is 25.2%; in experiment [2] it was 17.5%; in [3], 41.4%; in experiment [4], 26.8%; in [5], -10.1% (active); in [6], 34.9%. For the same compound, the growth in experiment [7] was 4.24% (active); in experiment [8], 29.8%; in experiment [9] it was 22.2%; in experiment [10] it was 22%.

Regarding `CCc1ccc(NC(=O)N[C@@H](Cc2cccc(C)c2)C(=O)N[C@@H]2C(=O)N3CCC[C@H]3C(=O)N3CCCC[C@H]3C(=O)N[C@@H](CO)C(=O)N3C[C@H](C)C[C@H]3C(=O)O[C@H]2C)c(F)c1`, the growth in experiment [1] is 25.3%; in experiment [2] it was 27%; in experiment [3], 37.3%; in experiment [4] it was 33.9%; in experiment [5], -9.15% (active); in experiment [6], 30.1%. The growth in experiment [7] is 12.8%; in [8] it was 37.5%; in experiment [9], 15%; in experiment [10] it was 23.7%.

Turning to `CCCCSc1nnc(-c2ccc(-c3ccc(Cl)cc3)nc2C)o1`, the growth in experiment [1] was 98.2%; in experiment [2] it was 90.1%; in experiment [3] it was 102%; in experiment [4], 104%; in [5], 110%; in experiment [6] it was 103%. The growth in experiment [7] is 96.8%; in experiment [8], 98.1%; in [9], 106%; in [10], 104%.
